Assay results from PubChem BioAssay.
Activity calls are given as the source filed them. Unless noted, no rule for the calls is given here.

Key:
[1] = test system: Wnt5a (protein binding on small-molecule microarray); test: small molecules binding Wnt5a protein – biophysical, small-molecule microarray, 635/667 nm fluorescence, primary screen (AID 1142); conditions: 635 nm fluorescence, higher = more signal;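 also: fluorescence read at 667 nm with signal to noise per printed feature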
[2] = ATP-based viability of Huh7 replicon cells – cell-based, CellTiter-Glo luminescence, basal, 48 h, cytotoxicity control for HCV replication inhibitor project, primary screen (AID 1143); conditions: higher = more signal, called active from +8 up or from −8 down;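 also: Huh7 hepatoma cells carrying a hepatitis C replication reporter with no stimulus; test concentration not given here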
[3] = Pseudomonas biofilm growth suppression – PAO1 strain, BacTiter-Glo luminescence, LB-PBS, primary screen (AID 1144); conditions: P. aeruginosa PAO1 biofilm, 12 h, higher = more signal
[4] = basal CRE-LacZ reporter activity in PC12 – cell-based, unstimulated, primary screen (AID 1145); conditions: no forskolin, luminescence, 4.5 h, higher = more signal, called active from +8 up or from −8 down
[5] = forskolin-driven CRE-LacZ activity in PC12 – cell-based, CRE-LacZ reporter, forskolin-stimulated, primary screen (AID 1146); conditions: luminescence, 4.5 h, higher = more signal, called active from +8 up or from −8 down;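 also: PC12 cells with 6xCRE LacZ reporter stimulated by forskolin 10 µM; beta-galactosidase reporter signal reflecting CREB driven transcription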
[6] = molecular target: Streptavidin (Streptomyces avidinii) (UniProt P22629); test: compounds binding control protein streptavidin – biophysical, small-molecule microarray, 635/667 nm fluorescence, artefact control for SMM compound annotation, primary screen (AID 1147); conditions: higher = more signal;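 also: signal reflects streptavidin binding to arrayed compounds as a control protein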
[7] = probe aInhba binding on compound microarray – biochemical, small-molecule microarray, 635/667 nm fluorescence, primary screen (AID 1148); conditions: higher = more signal;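 also: score merges 667nm spot fluorescence with signal-to-noise for antibody binding to printed compounds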
Torsin-1A (Homo sapiens) [8] = molecular target: Torsin-1A (Homo sapiens) (UniProt O14656); test: TOR1A wild-type binding on microarray – cell lysate, small-molecule microarray, lysate, 635/667 nm, primary screen (AID 1149); conditions: COS7 hTOR1A-WT lysate, 635 nm fluorescence, higher = more signal
Torsin-1A (Homo sapiens) [9] = molecular target: Torsin-1A (Homo sapiens) (UniProt O14656); test: torsin A mutant lysate binding on microarrays – cell lysate, small-molecule microarray, COS7 lysate, 635/667 nm fluorescence, primary screen (AID 1150); conditions: COS7 hTOR1A mutant lysate, 635 nm fluorescence, higher = more signal;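 also: score pools 667 nm emission and signal to noise measuring lysate protein binding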
[10] = test system: Sonic hedgehog protein (Shh); test: Sonic hedgehog microarray binding compounds – biochemical, small-molecule microarray, 635/667 nm fluorescence, primary screen (AID 1151); conditions: 635 nm fluorescence, higher = more signal;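 also: Shh protein binding to compounds spotted on small-molecule microarray slides; score combines spot fluorescence intensity with signal-to-noise across triplicate slides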
[11] = optical density shifts of acrAB sulA E. coli – strain DRC41, OD650, 48 h, E. coli filamentation inducer project, primary screen (AID 1152); conditions: higher = more signal, called active from +8 up or from −8 down;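 also: E. coli MC1000 strain DRC41 lacking acrAB efflux pump and sulA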
[12] = probe aLefty1 binding on compound microarray – biochemical, small-molecule microarray, 635/667 nm fluorescence, primary screen (AID 1153); conditions: higher = more signal;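 also: score merges spot fluorescence with signal-to-noise ratio from the scanned slide images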
[13] = plasmodial surface anion channel blockers, osmotic lysis – cell-based, P. falciparum Indochina, OD700, 1 h, primary screen (AID 1154); conditions: P. falciparum Indochina infected RBC osmotic lysis, higher = more signal, called active from +8 up or from −8 down
[14] = plasmodial surface anion channel blockers, osmotic lysis – cell-based, P. falciparum Indochina, OD700, 2 h, primary screen (AID 1155);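 also: lysis reports solute entry through the parasite surface anion channel PSAC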; conditions: P. falciparum Indochina infected erythrocytes, higher = more signal, called active from +8 up or from −8 down
[15] = changes in parasitized red cell lysis, either direction – P. falciparum Indochina, OD700, 3 h, PSAC antagonist project, primary screen (AID 1156); conditions: P. falciparum-infected erythrocytes, osmotic lysis, higher = more signal, called active from +8 up or from −8 down
[16] = plasmodial surface anion channel blockers, osmotic lysis – cell-based, P. falciparum Indochina, OD700, 18 h, primary screen (AID 1157); conditions: P. falciparum Indochina infected erythrocytes, osmotic lysis OD700, 18 h; higher = more signal, called active from +8 up or from −8 down
[17] = S6 kinase pathway phospho-S6 level changes – cell-based, A549, cytoblot, luminescence, serum-stimulated, primary screen (AID 1158); conditions: 5 h, higher = more signal;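 also: serum-stimulated A549 lung adenocarcinoma cells; signal is phosphorylated S6 detected by cytoblot immunostaining with HRP secondary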
[18] = molecular target: NADPH oxidase 2 (Homo sapiens) (UniProt P04839); test: compounds shifting NOX2 Amplex Red fluorescence – cell-based, HEK293-NOX2, PMA-stimulated, NOX inhibitor project, primary screen (AID 1159); conditions: 45 min, higher = more signal, called active from +8 up or from −8 down; also: test concentration not given here
[19] = molecular target: NADPH oxidase 4 (Homo sapiens) (UniProt Q9NPH5); test: compounds shifting NOX4 Amplex Red fluorescence – cell-based, HEK293-NOX4, tetracycline-induced, NOX inhibitor project, primary screen (AID 1160); conditions: HEK293-NOX4, Amplex Red H2O2 fluorescence, 45 min; higher = more signal, called active from +8 up or from −8 down
[20] = molecular target: NADPH oxidase 5 (Homo sapiens) (UniProt Q96PH1); test: compounds shifting NOX5 Amplex Red fluorescence – cell-based, HEK293-NOX5, NOX inhibitor project, primary screen (AID 1161); conditions: HEK293-NOX5, ionomycin, 45 min, higher = more signal
Chain of NADPH oxidase 5 (Homo sapiens) (Q96PH1 whole entry, looked up): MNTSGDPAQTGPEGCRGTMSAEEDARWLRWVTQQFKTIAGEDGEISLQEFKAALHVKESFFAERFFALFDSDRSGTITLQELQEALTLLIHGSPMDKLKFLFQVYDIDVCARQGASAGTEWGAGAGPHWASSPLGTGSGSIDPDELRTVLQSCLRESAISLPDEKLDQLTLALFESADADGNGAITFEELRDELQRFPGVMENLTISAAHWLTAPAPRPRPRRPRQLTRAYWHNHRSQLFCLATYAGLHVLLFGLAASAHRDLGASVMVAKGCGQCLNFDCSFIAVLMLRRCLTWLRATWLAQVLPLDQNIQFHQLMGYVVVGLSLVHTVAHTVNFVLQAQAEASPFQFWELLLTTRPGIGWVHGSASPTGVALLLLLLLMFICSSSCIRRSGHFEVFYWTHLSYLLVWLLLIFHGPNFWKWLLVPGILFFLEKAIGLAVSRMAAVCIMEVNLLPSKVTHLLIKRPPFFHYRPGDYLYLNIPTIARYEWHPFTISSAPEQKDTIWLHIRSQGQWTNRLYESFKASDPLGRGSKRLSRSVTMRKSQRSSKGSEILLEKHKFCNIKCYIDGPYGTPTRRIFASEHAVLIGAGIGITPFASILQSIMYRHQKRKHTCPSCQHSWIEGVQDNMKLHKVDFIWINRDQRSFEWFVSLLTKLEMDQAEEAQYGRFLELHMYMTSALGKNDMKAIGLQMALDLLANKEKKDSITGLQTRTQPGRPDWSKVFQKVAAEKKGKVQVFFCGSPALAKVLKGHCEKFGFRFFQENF

Chain of NADPH oxidase 4 (Homo sapiens) (Q9NPH5 whole entry, looked up): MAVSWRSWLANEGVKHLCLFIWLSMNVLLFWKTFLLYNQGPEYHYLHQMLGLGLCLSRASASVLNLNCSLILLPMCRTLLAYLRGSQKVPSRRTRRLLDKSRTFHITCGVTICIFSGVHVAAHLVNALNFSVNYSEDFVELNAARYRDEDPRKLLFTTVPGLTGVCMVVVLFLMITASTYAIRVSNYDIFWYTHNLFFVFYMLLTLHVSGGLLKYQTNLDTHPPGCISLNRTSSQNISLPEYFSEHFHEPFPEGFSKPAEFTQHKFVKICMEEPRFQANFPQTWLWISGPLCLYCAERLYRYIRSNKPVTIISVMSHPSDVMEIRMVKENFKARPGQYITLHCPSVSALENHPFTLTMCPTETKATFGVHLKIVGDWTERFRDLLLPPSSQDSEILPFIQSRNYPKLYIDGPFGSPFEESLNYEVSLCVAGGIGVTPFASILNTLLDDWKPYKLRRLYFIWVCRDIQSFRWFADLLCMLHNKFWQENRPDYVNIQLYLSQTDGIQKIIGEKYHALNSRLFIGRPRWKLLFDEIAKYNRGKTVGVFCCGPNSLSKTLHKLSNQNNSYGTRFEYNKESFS
Chain of Torsin-1A (Homo sapiens) (O14656 whole entry, looked up): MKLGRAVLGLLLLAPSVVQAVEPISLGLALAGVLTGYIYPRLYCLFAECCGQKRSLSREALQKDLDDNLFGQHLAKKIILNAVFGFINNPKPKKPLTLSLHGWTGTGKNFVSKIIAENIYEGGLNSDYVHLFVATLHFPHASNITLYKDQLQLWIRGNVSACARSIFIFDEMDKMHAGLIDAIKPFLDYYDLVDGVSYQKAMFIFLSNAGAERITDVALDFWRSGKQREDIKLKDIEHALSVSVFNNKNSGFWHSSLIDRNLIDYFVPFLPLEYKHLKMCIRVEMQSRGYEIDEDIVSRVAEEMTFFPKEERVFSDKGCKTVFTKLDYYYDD
Chain of Streptavidin (Streptomyces avidinii) (P22629 whole entry, looked up): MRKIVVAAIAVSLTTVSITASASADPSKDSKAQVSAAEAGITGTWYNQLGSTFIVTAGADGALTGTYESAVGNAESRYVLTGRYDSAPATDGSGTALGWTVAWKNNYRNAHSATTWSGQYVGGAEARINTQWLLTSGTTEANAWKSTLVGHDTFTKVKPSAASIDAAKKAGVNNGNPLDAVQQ
Chain of NADPH oxidase 2 (Homo sapiens) (P04839 whole entry, looked up): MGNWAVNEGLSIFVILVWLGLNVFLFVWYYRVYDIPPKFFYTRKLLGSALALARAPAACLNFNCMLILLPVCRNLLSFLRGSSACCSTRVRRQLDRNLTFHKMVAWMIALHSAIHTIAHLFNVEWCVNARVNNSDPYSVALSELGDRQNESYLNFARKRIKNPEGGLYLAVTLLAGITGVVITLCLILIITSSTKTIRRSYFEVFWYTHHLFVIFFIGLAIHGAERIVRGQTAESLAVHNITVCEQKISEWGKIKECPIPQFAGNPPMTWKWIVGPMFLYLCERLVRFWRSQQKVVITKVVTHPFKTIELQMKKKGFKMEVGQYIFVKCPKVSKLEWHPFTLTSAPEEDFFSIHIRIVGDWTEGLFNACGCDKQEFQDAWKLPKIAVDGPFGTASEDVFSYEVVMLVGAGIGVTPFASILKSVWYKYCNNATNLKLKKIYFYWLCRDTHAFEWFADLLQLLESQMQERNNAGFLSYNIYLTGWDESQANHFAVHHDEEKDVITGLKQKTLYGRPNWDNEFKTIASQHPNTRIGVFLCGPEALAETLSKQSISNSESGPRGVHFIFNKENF

| SMILES | composite z-score [1] | z-score [2] | z-score [3] | z-score [4] | z-score [5] | composite z-score [6] | composite z-score [7] | composite z-score (Torsin-1A (Homo sapiens) [8]) | composite z-score (Torsin-1A (Homo sapiens) [9]) | composite z-score [10] | z-score [11] | composite z-score [12] | z-score [13] | z-score [14] | z-score [15] | z-score [16] | z-score [17] | z-score [18] | z-score [19] | z-score [20] |
| --- | --- | --- | --- | --- | --- | --- | --- | --- | --- | --- | --- | --- | --- | --- | --- | --- | --- | --- | --- | --- |
| COc1ccc(C(=O)Nc2ccc(CN3C(=O)[C@]4(O[C@H](CCn5cc(CCO)nn5)[C@@H]([Si](C)(C)c5ccc(OC)cc5)[C@@H]4C)c4ccccc43)cc2)cc1 | 0.278 | -7.86 (inactive) | -0.637 (inactive) | 3.37 (inactive) | -1.8 (inactive) | 0.863 | 0.279 | 0.421 | 0.638 | 1.99 | 0.173 (inactive) | 0.0253 | 9.37 (active) | 2.64 (inactive) | 1.68 (inactive) | 1.67 (inactive) | -0.196 | 0.844 (inactive) | 0.392 (inactive) | 3.29 |
| CC[C@H]1C2=C3C(CC[C@H]4C(OC)OC[C@](C)([C@@H]34)N(C(=O)OC(C)(C)C)C2)C(CO)C1CO (stereo not given in full) | 0.647 | -1.06 (inactive) | 1.01 (inactive) | -0.182 (inactive) | 0.385 (inactive) | 3.17 | 0.34 | 0.295 | 1.87 | -0.623 | -0.36 (inactive) | 0.631 | -0.51 (inactive) | -0.909 (inactive) | -0.337 (inactive) | -2.25 (inactive) | 1.59 | -0.108 (inactive) | -0.269 (inactive) | -2.77 |
| O=C1OCCC/C=C\[C@H]2OC34C=CCN(CCN5CCOCC5)C(=O)[C@H]3N(CCCCCO)C(=O)[C@@H]4C12 (stereo not given in full) | -0.498 | 0.305 (inactive) | 1.67 (inactive) | 0.597 (inactive) | 0.515 (inactive) | -0.293 | 0.202 | -1.01 | -0.649 | 0.392 | -0.938 (inactive) | -0.0984 | 1.07 (inactive) | -0.314 (inactive) | -0.566 (inactive) | -0.525 (inactive) | -0.768 | 0.796 (inactive) | -0.109 (inactive) | 1.01 |
| CCC1=C2CN(Cc3ccccc3Br)[C@@H]([C@@H](O)Cc3ccccc3)C2C=CCC1 (stereo not given in full) | 0.0361 | -5.22 (inactive) | -0.709 (inactive) | 2.12 (inactive) | 4.84 (inactive) | 0.721 | -0.105 | 0.476 | 0.212 | 0.675 | 0.625 (inactive) | -0.101 | 4.02 (inactive) | -0.96 (inactive) | -0.115 (inactive) | -1.8 (inactive) | 1.56 | -0.306 (inactive) | -4.86 (inactive) | -4.65 |
| O=C(NCC(F)(F)F)[C@@H]1c2ccccc2C(=O)N(Cc2ccccc2Cl)[C@H]1c1ccc(CO)cc1 | -0.234 | 0.197 (inactive) | 0.072 (inactive) | 0.414 (inactive) | -0.65 (inactive) | -1.38 | -0.176 | -0.495 | 0.986 | -0.59 | 0.774 (inactive) | -0.27 | 1.88 (inactive) | 0.839 (inactive) | 0.62 (inactive) | 0.157 (inactive) | -0.217 | -0.138 (inactive) | 0.22 (inactive) | -0.0659 |
